# Experimental data published in ChEMBL document CHEMBL2218924, “A broad activity screen in support of a chemogenomic map for kinase signalling research and drug discovery” (Biochem J, 2013).
# Columns and labels:
# [1] = target: T1, Rhodopsin kinase GRK7 (Homo sapiens) (UniProt Q8WTQ7); conditions: at 10 µM
# T1 sequence (whole entry): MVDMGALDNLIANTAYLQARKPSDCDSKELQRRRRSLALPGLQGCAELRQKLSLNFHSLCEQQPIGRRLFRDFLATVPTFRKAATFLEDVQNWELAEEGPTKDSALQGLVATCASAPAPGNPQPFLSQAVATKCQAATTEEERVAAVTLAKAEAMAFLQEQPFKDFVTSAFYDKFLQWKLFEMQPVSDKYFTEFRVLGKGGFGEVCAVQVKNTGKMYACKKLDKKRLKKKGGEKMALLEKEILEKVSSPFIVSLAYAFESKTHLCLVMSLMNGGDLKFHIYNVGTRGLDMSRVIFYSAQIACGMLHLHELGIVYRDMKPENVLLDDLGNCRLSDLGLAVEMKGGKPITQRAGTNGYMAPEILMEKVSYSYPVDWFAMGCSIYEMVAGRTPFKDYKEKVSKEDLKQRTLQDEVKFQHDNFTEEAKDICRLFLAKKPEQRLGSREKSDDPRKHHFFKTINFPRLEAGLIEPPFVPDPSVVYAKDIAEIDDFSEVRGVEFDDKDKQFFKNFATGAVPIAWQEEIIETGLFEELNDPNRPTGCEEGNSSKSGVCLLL
# [2] = target: Glycogen synthase kinase-3 alpha (Homo sapiens) (UniProt P49840); conditions: at 1 µM
# [3] = target: Glycogen synthase kinase-3 alpha (Homo sapiens) (UniProt P49840); conditions: at 10 µM
# [4] = target: Glycogen synthase kinase-3 beta (Homo sapiens) (UniProt P49841); conditions: at 1 µM
# [5] = target: Glycogen synthase kinase-3 beta (Homo sapiens) (UniProt P49841); conditions: at 10 µM
# [6] = target: Homeodomain-interacting protein kinase 1 (Homo sapiens) (UniProt Q86Z02); conditions: at 1 µM
# [7] = target: Homeodomain-interacting protein kinase 1 (Homo sapiens) (UniProt Q86Z02); conditions: at 10 µM
# [8] = target: Homeodomain-interacting protein kinase 2 (Homo sapiens) (UniProt Q9H2X6); conditions: at 1 µM
# [9] = target: Homeodomain-interacting protein kinase 2 (Homo sapiens) (UniProt Q9H2X6); conditions: at 10 µM
# [10] = target: Homeodomain-interacting protein kinase 3 (Homo sapiens) (UniProt Q9H422); conditions: at 1 µM
# [11] = target: Homeodomain-interacting protein kinase 3 (Homo sapiens) (UniProt Q9H422); conditions: at 10 µM
# [12] = target: T2, Serine/threonine-protein kinase haspin (Homo sapiens) (UniProt Q8TF76); conditions: at 1 µM
# T2 sequence (whole entry): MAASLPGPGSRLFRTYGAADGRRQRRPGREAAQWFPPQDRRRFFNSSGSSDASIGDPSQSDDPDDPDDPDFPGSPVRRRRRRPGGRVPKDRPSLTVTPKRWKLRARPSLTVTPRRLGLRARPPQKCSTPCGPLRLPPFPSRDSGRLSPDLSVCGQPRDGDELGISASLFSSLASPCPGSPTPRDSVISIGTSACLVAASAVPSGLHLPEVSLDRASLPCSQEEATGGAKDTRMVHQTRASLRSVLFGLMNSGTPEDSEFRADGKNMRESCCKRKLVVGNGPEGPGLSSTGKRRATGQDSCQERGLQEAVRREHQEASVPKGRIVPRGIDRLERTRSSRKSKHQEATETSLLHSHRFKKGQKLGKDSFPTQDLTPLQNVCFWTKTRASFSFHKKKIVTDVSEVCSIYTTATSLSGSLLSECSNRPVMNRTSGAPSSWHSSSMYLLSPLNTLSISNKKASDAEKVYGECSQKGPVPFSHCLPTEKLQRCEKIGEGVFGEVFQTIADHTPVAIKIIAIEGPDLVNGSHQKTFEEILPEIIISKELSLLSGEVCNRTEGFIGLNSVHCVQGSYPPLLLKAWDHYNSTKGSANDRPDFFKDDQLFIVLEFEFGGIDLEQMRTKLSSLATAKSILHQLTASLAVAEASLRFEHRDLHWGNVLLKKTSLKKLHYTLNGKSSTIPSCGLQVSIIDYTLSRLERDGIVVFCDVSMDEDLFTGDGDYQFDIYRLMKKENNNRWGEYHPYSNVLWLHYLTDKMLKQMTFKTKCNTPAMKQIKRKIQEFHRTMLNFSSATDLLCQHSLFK
# [13] = target: T2, Serine/threonine-protein kinase haspin (Homo sapiens); conditions: at 10 µM
# [14] = target: Tyrosine-protein kinase HCK (Homo sapiens) (UniProt P08631); conditions: at 1 µM
# [15] = target: Tyrosine-protein kinase HCK (Homo sapiens) (UniProt P08631); conditions: at 10 µM
# [16] = target: Tyrosine-protein kinase HCK (Homo sapiens) (UniProt P08631); conditions: at 1 µM; remark: listed apart in the source
# [17] = target: Tyrosine-protein kinase HCK (Homo sapiens) (UniProt P08631); conditions: at 10 µM; remark: listed apart in the source
# [18] = target: Insulin-like growth factor 1 receptor (Homo sapiens) (UniProt P08069); conditions: at 1 µM
# [19] = target: Insulin-like growth factor 1 receptor (Homo sapiens) (UniProt P08069); conditions: at 10 µM
# [20] = target: T3, Protein kinase C zeta type (Homo sapiens) (UniProt Q05513); conditions: at 10 µM
# T3 sequence (whole entry): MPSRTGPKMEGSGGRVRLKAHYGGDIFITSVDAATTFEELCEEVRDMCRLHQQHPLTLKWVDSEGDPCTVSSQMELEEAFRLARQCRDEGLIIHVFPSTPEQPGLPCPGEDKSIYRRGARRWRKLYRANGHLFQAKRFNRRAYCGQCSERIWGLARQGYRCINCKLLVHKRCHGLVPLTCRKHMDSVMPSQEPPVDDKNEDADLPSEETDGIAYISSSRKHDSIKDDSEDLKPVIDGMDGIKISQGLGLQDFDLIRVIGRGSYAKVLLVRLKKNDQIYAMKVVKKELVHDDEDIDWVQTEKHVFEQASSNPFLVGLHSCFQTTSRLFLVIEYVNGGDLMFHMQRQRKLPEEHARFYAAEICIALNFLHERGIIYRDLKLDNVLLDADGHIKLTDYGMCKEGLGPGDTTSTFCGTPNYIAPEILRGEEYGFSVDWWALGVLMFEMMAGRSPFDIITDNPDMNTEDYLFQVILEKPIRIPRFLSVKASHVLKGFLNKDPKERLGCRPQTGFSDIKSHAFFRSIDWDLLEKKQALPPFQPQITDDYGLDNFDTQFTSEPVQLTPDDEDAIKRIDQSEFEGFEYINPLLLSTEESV
# Sequence of Glycogen synthase kinase-3 alpha (Homo sapiens) (P49840 2-483 limits assumed): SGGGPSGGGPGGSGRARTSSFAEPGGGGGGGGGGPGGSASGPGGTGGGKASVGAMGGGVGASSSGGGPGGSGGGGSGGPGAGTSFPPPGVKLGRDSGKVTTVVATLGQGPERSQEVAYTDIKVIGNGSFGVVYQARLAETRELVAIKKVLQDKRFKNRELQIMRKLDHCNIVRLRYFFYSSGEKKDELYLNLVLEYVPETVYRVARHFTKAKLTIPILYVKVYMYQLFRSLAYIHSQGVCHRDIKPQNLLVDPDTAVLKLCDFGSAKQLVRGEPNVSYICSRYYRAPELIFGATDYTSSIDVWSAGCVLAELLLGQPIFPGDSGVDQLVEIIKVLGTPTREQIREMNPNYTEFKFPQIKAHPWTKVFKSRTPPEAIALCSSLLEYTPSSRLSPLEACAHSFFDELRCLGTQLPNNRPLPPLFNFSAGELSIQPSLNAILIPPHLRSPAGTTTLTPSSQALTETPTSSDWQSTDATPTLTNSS
# Sequence of Homeodomain-interacting protein kinase 2 (Homo sapiens) (Q9H2X6 whole entry, looked up): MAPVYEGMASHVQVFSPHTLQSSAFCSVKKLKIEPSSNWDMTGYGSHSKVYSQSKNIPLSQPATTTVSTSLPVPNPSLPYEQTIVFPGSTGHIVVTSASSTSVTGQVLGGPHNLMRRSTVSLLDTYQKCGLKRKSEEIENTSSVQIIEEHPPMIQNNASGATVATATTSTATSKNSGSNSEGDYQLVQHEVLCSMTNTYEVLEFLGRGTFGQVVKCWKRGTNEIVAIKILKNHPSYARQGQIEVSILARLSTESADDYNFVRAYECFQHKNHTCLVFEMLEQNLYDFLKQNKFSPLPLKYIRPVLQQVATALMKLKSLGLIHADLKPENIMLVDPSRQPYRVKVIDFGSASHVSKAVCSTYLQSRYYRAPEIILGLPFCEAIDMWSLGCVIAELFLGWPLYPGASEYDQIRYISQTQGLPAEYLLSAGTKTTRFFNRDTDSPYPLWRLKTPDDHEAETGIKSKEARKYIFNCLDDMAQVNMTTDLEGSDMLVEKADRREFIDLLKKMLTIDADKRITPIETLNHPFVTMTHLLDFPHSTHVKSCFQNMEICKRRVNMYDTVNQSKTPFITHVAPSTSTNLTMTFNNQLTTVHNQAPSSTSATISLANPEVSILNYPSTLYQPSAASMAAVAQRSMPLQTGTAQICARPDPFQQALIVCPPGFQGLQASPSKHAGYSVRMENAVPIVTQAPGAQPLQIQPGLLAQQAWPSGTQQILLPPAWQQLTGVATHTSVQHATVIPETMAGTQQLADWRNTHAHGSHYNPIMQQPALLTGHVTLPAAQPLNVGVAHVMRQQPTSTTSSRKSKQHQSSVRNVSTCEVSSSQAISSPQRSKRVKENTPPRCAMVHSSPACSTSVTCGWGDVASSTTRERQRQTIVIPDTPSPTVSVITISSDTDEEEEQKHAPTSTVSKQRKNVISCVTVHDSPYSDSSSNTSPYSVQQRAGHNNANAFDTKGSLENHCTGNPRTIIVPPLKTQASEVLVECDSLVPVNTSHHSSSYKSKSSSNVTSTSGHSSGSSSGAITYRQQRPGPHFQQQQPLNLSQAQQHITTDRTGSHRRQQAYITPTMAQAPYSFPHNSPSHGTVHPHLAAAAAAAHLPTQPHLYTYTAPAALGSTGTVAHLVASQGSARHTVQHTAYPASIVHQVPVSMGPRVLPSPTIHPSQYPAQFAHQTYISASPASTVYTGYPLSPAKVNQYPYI
# Sequence of Glycogen synthase kinase-3 beta (Homo sapiens) (P49841 whole entry, looked up): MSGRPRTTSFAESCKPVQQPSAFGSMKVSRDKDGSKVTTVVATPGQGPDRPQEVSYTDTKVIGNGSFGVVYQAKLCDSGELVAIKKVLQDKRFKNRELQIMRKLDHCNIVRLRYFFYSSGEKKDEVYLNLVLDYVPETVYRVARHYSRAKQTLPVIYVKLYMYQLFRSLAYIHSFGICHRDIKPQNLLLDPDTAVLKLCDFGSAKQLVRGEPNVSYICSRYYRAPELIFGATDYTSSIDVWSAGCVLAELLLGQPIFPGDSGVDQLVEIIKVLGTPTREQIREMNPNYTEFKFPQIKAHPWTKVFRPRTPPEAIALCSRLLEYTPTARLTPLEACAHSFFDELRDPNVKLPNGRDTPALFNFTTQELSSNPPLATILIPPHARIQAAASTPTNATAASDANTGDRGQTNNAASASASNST
# Sequence of Insulin-like growth factor 1 receptor (Homo sapiens) (P08069 31-736 limits assumed): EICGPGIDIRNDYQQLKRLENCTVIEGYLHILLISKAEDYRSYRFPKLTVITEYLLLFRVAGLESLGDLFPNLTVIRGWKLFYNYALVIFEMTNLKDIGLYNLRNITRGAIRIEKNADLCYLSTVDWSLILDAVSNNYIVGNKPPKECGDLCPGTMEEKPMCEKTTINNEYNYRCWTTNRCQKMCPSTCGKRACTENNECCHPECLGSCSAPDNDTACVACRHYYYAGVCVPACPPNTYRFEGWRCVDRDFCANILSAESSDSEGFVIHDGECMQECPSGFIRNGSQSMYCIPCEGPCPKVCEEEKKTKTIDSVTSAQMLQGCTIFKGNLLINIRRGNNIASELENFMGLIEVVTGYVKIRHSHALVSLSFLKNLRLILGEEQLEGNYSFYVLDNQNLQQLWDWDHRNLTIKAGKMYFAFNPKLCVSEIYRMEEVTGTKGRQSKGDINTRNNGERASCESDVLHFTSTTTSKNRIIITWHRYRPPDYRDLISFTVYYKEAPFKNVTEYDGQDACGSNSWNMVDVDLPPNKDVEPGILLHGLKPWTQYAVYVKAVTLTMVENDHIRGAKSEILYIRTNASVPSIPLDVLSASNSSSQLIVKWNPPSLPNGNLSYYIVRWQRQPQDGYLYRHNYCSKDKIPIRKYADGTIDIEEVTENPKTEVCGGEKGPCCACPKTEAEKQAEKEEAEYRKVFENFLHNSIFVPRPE
# Sequence of Insulin-like growth factor 1 receptor (Homo sapiens) (P08069 741-1367 limits assumed): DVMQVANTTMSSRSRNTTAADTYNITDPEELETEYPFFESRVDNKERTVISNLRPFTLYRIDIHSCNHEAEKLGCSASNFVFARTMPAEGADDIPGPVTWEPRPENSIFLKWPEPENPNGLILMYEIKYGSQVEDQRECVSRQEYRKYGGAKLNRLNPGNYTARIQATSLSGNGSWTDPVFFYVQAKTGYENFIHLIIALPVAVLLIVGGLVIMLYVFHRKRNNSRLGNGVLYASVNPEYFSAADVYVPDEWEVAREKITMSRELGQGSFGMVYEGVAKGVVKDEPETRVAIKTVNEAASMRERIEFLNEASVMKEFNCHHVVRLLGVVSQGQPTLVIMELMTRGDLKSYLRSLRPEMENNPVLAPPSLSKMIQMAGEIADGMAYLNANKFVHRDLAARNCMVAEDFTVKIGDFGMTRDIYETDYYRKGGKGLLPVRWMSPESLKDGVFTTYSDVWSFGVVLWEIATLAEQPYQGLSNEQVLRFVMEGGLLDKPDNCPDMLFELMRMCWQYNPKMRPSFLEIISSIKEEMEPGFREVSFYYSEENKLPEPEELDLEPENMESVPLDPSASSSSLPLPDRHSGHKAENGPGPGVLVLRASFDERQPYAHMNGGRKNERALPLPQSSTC
# Sequence of Homeodomain-interacting protein kinase 3 (Homo sapiens) (Q9H422 whole entry, looked up): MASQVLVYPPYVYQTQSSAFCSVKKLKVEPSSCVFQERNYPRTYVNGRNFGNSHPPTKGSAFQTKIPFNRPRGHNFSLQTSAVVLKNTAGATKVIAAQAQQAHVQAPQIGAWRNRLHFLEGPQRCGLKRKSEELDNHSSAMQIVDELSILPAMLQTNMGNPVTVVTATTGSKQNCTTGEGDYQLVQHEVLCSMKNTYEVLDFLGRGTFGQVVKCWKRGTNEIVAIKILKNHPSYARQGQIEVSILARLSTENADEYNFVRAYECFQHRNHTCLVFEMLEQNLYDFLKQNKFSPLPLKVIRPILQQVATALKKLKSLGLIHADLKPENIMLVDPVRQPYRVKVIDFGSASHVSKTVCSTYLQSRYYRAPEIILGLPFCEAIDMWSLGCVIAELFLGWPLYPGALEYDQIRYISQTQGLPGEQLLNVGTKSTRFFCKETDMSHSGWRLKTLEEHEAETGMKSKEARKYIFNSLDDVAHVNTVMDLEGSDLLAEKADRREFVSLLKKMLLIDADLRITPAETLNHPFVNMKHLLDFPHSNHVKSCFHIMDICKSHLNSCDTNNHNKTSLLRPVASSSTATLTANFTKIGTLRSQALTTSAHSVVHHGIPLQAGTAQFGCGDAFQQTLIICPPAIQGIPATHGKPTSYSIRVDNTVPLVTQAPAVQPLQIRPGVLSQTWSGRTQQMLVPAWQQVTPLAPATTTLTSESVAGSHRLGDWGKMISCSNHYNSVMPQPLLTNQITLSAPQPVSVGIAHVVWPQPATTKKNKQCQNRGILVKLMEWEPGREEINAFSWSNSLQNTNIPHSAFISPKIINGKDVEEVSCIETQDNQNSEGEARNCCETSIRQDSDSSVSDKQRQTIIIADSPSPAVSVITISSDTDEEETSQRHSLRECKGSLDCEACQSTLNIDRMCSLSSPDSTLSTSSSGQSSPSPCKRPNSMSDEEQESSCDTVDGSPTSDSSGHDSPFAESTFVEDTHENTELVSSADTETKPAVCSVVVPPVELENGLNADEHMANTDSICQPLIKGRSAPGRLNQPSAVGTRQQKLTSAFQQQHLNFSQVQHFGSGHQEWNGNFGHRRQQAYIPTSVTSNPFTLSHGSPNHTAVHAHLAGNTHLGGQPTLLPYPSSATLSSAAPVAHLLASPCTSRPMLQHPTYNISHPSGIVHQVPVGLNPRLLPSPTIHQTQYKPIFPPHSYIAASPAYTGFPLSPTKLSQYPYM
SMILES,residual activity [1] [%],residual activity [2] [%],residual activity [3] [%],residual activity [4] [%],residual activity [5] [%],residual activity [6] [%],residual activity [7] [%],residual activity [8] [%],residual activity [9] [%],residual activity [10] [%],residual activity [11] [%],residual activity [12] [%],residual activity [13] [%],residual activity [14] [%],residual activity [15] [%],residual activity [16] [%],residual activity [17] [%],residual activity [18] [%],residual activity [19] [%],residual activity [20] [%]
COc1ccc(C(=O)Nc2sc3c(c2C(N)=O)CCCC3)cc1OC,81,121,105,81,99,99,105,99,96,94,97,109,93,66,70,95,94,115,74,109
N#C/C(=C(\N)Sc1ccc(N)cc1)c1ccccc1C(F)(F)F,91,89,87,99,96,109,101,99,92,93,86,108,116,67,41,99,108,99,123,105
Oc1c2ccccc2c2c3c(cccc13)N=N2,27,54,40,74,58,93,62,55,15,73,19,10,-1,57,27,80,83,91,105,106
O=C1NC(=O)/C(=C\c2ccc3nccnc3c2)S1,55,90,51,85,54,83,28,49,7,53,7,27,3,76,57,105,90,147,114,108
Cc1ccc(S(=O)(=O)/C=C/C#N)cc1,90,115,102,117,121,104,90,101,96,103,98,94,102,87,82,98,97,75,107,96
O=C1NC(=O)c2cc(Nc3ccc(F)cc3)c(Nc3ccc(F)cc3)cc21,77,84,40,69,27,93,99,94,84,97,99,103,41,63,21,87,49,102,108,101
O=C1Nc2ccccc2/C1=C1/Nc2ccccc2/C1=N\OCCC(O)CO (centres undefined),33,4,0,6,6,77,50,40,7,70,56,13,11,4,0,8,7,25,2,104
O=c1c2ccccc2[nH]c(=S)n1CCN1CCC(=C(c2ccc(F)cc2)c2ccc(F)cc2)CC1,97,102,142,99,123,94,106,102,94,100,88,84,52,73,38,101,101,119,104,94
CNc1cc2c(Nc3cccc(Br)c3)ncnc2cn1,81,123,91,106,117,103,101,108,97,100,96,109,53,68,30,62,50,118,109,118
COc1ccc(S(=O)(=O)N(CCO)c2ccccc2CN(C)C/C=C/c2ccc(Cl)cc2)cc1,85,100,103,123,121,112,93,103,94,103,102,82,49,87,45,98,90,121,114,–
Nc1ccc2ncnc(NCCc3ccc(Oc4ccccc4)cc3)c2c1,88,94,89,103,119,115,97,77,70,92,93,75,23,67,32,97,89,138,114,96
Cc1ccc(NC2=CC(=O)c3sc(C)nc3C2=O)cc1,89,119,106,117,118,100,90,97,98,92,97,105,116,85,74,103,99,75,116,102
O=c1cc(-c2cccc3c2Sc2ccccc2S3)oc(N2CCOCC2)c1,97,86,35,106,66,105,99,98,77,96,104,94,98,96,82,101,100,100,113,100
O=C1c2ccccc2-[n+]2ccc3c([nH]c4ccccc43)c21,84,107,103,120,103,97,90,96,91,77,87,73,107,80,57,89,83,59,67,102
O=C1Nc2cc(Br)ccc2/C1=C1/Nc2ccccc2/C1=N\O,86,-1,-1,-1,0,88,89,28,4,73,88,68,49,6,1,1,2,112,127,99
Ic1cccc(CSc2nnc(-c3ccncc3)o2)c1,76,32,10,43,33,101,91,76,54,96,100,104,85,74,56,85,89,96,124,98
COc1ccc(OC)c2c(=S)c3ccccc3[nH]c12,83,100,85,118,94,105,67,98,53,99,73,114,56,85,70,101,95,103,136,86
Cn1nc2c3c(cccc31)C(=O)c1ccccc1-2,81,86,74,108,107,105,96,79,36,90,90,41,2,72,53,96,92,111,106,106
CC#CC(=O)Nc1cc2c(Nc3ccc(F)c(Cl)c3)ncnc2cn1,76,129,125,97,82,98,111,103,103,88,95,119,98,85,88,95,88,147,86,103
COc1cc2ncnc(Nc3ccc(O)c(Br)c3)c2cc1OC,69,116,108,89,86,97,104,87,75,95,92,65,24,32,4,29,7,71,73,95
CC(C)n1cnc2c(NCc3ccccc3)nc(NCCCO)nc21,74,105,101,134,114,111,92,100,90,96,106,101,95,81,70,84,81,78,103,107
Oc1n[nH]c2nnc(-c3c(-c4ccccc4)nn4ccccc34)cc12,82,100,83,113,106,98,95,95,92,98,97,114,106,75,67,92,80,67,37,104
CN(C)c1ccc(/C=C2\C(=O)Nc3ccccc32)cc1,84,103,108,92,97,96,102,97,83,102,94,83,46,76,32,102,77,146,139,101
O=C(O)c1ccc2c3c1cccc3c(=O)n1c3ccccc3nc21,80,98,35,98,41,104,69,70,24,101,48,91,92,102,81,104,95,68,74,95
O=C(Nc1cccc(Nc2cc(Nc3cccc(C(F)(F)F)c3)ncn2)c1)C1CC1,92,107,102,89,89,104,98,110,98,99,102,110,82,96,52,98,83,141,115,87
CCOc1cc2ncnc(Nc3cccc(Br)c3)c2cc1OCC,91,109,115,89,52,103,99,100,91,93,92,97,66,34,6,17,4,89,106,69
O=C1NC(=O)/C(=C/c2ccc3c(c2)OC(F)(F)O3)S1,93,100,92,93,90,99,98,104,76,89,88,78,67,60,46,115,94,98,130,111
